“And” between values parts separate entries of the source, which are not always exact repeats. Equal values may be shown once. In all, about 5,500 compounds went through this assay and about 2,000 (36%) were called active. About 18% were inconclusive and are not listed. No stated cut-off is given here; in the data, active means normalized growth mostly below about 0.91 (no sharp cut-off); inconclusive means no clear call, values can overlap the other calls; inactive means mostly above about 0.92. The list shows a part of the results.
Test: chemical genetic growth profiling, strain panel (AID 1159580);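 further: tested at 20 µM; growth read once vehicle control cultures reached saturation at 30 °C; 1 = growth at the plate median or of vehicle wells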
Conditions: S. cerevisiae deletion strains, growth OD

Measured: normalized growth

NCCCCN=C(N)N
inactive: locus YAL013W, strain DEP1, stronger effect = lower value 1 | locus YAL021C, strain ccr4, stronger effect = lower value 1.02 | locus YAL026C, strain drs2, stronger effect = lower value 1.03 | locus YAL030W, strain snc1, stronger effect = lower value 1.03 | locus YAL040C, strain CLN3, stronger effect = lower value 1 | locus YBL061C, strain skt5, stronger effect = lower value 1.01 | locus YBR009C, strain hhf1, stronger effect = lower value 1.02 | locus YBR021W, strain FUR4, stronger effect = lower value 0.983 | locus YBR023C, strain chs3, stronger effect = lower value 1.03 | locus YBR171W, strain sec66, stronger effect = lower value 1.03 | locus YBR229C, strain ROT2, stronger effect = lower value 0.996 | locus YBR231C, strain swc5, stronger effect = lower value 1.01 | locus YBR279W, strain paf1, stronger effect = lower value 1.01 | locus YCL011C, strain gbp2, stronger effect = lower value 1.03 | locus YCL016C, strain dcc1, stronger effect = lower value 1.01 | locus YCL029C, strain bik1, stronger effect = lower value 0.979 | locus YCL061C, strain MRC1 (second series), stronger effect = lower value 1.01 | locus YCL069W, strain vba3, stronger effect = lower value 1.02 | locus YCR088W, strain abp1, stronger effect = lower value 1.04 | locus YDL005C, strain med2, stronger effect = lower value 1.04 | locus YDL035C, strain GPR1, stronger effect = lower value 1.02 | locus YDL040C, strain nat1, stronger effect = lower value 1.02 | locus YDL074C, strain BRE1, stronger effect = lower value 0.992 | locus YDL101C, strain DUN1, stronger effect = lower value 0.998 | locus YDL134C, strain PPH21, stronger effect = lower value 1.04 | locus YDL185W, strain tfp1, stronger effect = lower value 0.976 | locus YDL192W, strain arf1, stronger effect = lower value 0.986 | locus YDR001C, strain nth1, stronger effect = lower value 1.01 | locus YDR069C, strain doa4, stronger effect = lower value 1.02 | locus YDR101C, strain arx1, stronger effect = lower value 0.968 | locus YDR137W, strain rgp1, stronger effect = lower value 1.04 | locus YDR150W, strain NUM1, stronger effect = lower value 1 | locus YDR159W, strain sac3, stronger effect = lower value 1 | locus YDR162C, strain NBP2, stronger effect = lower value 1.01 | locus YDR195W, strain ref2 1.04 | locus YDR297W, strain sur2, stronger effect = lower value 1.02 | locus YDR318W, strain mcm21, stronger effect = lower value 1 | locus YDR334W, strain swr1, stronger effect = lower value 1.02 | locus YDR335W, strain msn5, stronger effect = lower value 1.03 | locus YDR363W, strain ESC2, stronger effect = lower value 0.994 | locus YDR388W, stronger effect = lower value 0.976 | locus YDR392W, strain spt3, stronger effect = lower value 0.992 | locus YDR502C, strain sam2, stronger effect = lower value 0.987 | locus YEL003W, strain gim4, stronger effect = lower value 1.02 | locus YEL037C, strain rad23, stronger effect = lower value 1.02 | locus YEL061C, strain CIN8 (second series), stronger effect = lower value 1.03 | locus YEL061C, strain CIN8, stronger effect = lower value 1 | locus YER002W, strain NOP16, stronger effect = lower value 1.03 | locus YER015W, strain faa2, stronger effect = lower value 1.03 | locus YER016W, strain bim1, stronger effect = lower value 1.01 | locus YER110C, stronger effect = lower value 0.977 | locus YER111C, strain swi4, stronger effect = lower value 1.03 | locus YER155C, strain BEM2 (second series), stronger effect = lower value 1.02 | locus YER155C, strain BEM2, stronger effect = lower value 0.981 | locus YER167W, strain BCK2, stronger effect = lower value 0.999 | locus YFR010W, strain ubp6, stronger effect = lower value 1.04 | locus YGL078C, strain dbp3, stronger effect = lower value 0.981 | locus YGL086W, strain mad1, stronger effect = lower value 0.963 | locus YGL167C, strain pmr1, stronger effect = lower value 1.02 | locus YGL173C, strain kem1, stronger effect = lower value 1.02 | locus YGL227W, strain vid30, stronger effect = lower value 1.02 | locus YGL240W, strain doc1, stronger effect = lower value 1.02 | locus YGL248W, strain PDE1, stronger effect = lower value 1 | locus YGL253W, strain hxk2, stronger effect = lower value 1.02 | locus YGR078C, strain PAC10, stronger effect = lower value 1 | locus YGR135W, strain pre9, stronger effect = lower value 1 | locus YGR229C, strain SMI1, stronger effect = lower value 1.01 | locus YGR252W, strain gcn5, stronger effect = lower value 1.09 | locus YHR013C, strain ard1, stronger effect = lower value 1.12 | locus YHR027C, strain rpn1, stronger effect = lower value 1.02 | locus YHR030C, strain SLT2, stronger effect = lower value 0.993 and 1.01 | locus YHR079C, strain IRE1 (second series), stronger effect = lower value 0.987 | locus YHR079C, strain IRE1, stronger effect = lower value 1.01 | locus YHR094C, strain hxt1, stronger effect = lower value 0.974 | locus YHR142W, strain chs7, stronger effect = lower value 1.05 | locus YHR200W, strain rpn10, stronger effect = lower value 0.987 | locus YIL066C, strain RNR3, stronger effect = lower value 0.994 | locus YIL073C, strain SPO22, stronger effect = lower value 1.03 | locus YIL125W, strain kgd1, stronger effect = lower value 0.974 | locus YIR030C, strain dcg1, stronger effect = lower value 0.988 | locus YJL092W, strain hpr5, stronger effect = lower value 1.02 | locus YJL095W, strain BCK1 (second series), stronger effect = lower value 1.03 | locus YJL095W, strain BCK1, stronger effect = lower value 1.02 and 0.995 | locus YJL115W, strain asf1, stronger effect = lower value 1.03 | locus YJL129C, strain trk1, stronger effect = lower value 1.06 | locus YJL134W, strain LCB3, stronger effect = lower value 0.998 | locus YJL154C, strain vps35, stronger effect = lower value 1.02 | locus YJL164C, strain tpk1, stronger effect = lower value 1.02 | locus YJL166W, strain qcr8, stronger effect = lower value 1.02 | locus YJL168C, strain set2, stronger effect = lower value 0.981 | locus YJL187C, strain SWE1 (second series), stronger effect = lower value 0.997 | locus YJL187C, strain SWE1, stronger effect = lower value 1.02 | locus YJR043C, strain POL32, stronger effect = lower value 0.993 | locus YJR066W, strain TOR1, stronger effect = lower value 0.973 | locus YKL009W, strain mrt4, stronger effect = lower value 1 | locus YKL068W, stronger effect = lower value 0.994 | locus YKL085W, strain MDH1 (second series), stronger effect = lower value 0.993 | locus YKL085W, strain MDH1, stronger effect = lower value 0.993 | locus YKL160W, strain elf1, stronger effect = lower value 1.02 | locus YKL190W, strain CNB1, stronger effect = lower value 1.01 | locus YKR001C, strain vps1, stronger effect = lower value 0.963 | locus YKR026C, strain gcn3, stronger effect = lower value 1.02 | locus YKR091W, strain srl3, stronger effect = lower value 1.02 | locus YLL001W, strain dnm1, stronger effect = lower value 1.01 | locus YLL026W, stronger effect = lower value 1.02 | locus YLL041C, strain sdh2, stronger effect = lower value 1.02 | locus YLR027C, strain aat2, stronger effect = lower value 1.03 | locus YLR039C, strain RIC1, stronger effect = lower value 1.01 | locus YLR058C, strain SHM2, stronger effect = lower value 1.01 | locus YLR102C, strain apc9, stronger effect = lower value 0.985 | locus YLR113W, strain HOG1, stronger effect = lower value 1 | locus YLR221C, strain rsa3, stronger effect = lower value 1.01 | locus YLR258W, strain gsy2, stronger effect = lower value 1.02 | locus YLR262C, strain YPT6 (second series), stronger effect = lower value 1.04 | locus YLR262C, strain YPT6, stronger effect = lower value 1.06 | locus YLR268W, strain sec22, stronger effect = lower value 0.957 | locus YLR320W, strain mms22, stronger effect = lower value 1.02 | locus YLR330W, strain CHS5, stronger effect = lower value 0.978 | locus YLR342W, strain FKS1 (second series), stronger effect = lower value 1.01 | locus YLR342W, strain FKS1, stronger effect = lower value 1.01 | locus YLR357W, strain rsc2, stronger effect = lower value 1.05 | locus YLR370C, strain arc18, stronger effect = lower value 1.03 | locus YLR371W, strain rom2, stronger effect = lower value 0.972 | locus YLR384C, strain iki3, stronger effect = lower value 1.03 | locus YLR418C, strain cdc73, stronger effect = lower value 1.01 | locus YML016C, strain PPZ1, stronger effect = lower value 0.991 | locus YML032C, strain rad52, stronger effect = lower value 1.02 | locus YML120C, strain ndi1, stronger effect = lower value 1.04 | locus YML124C, strain tub3, stronger effect = lower value 0.987 | locus YMR058W, strain fet3, stronger effect = lower value 1.02 | locus YMR078C, strain ctf18, stronger effect = lower value 0.986 | locus YMR125W, strain sto1, stronger effect = lower value 1.03 | locus YMR129W, stronger effect = lower value 1.02 | locus YMR205C, strain PFK2, stronger effect = lower value 1.02 | locus YMR223W, strain ubp8, stronger effect = lower value 1 | locus YMR231W, strain pep5, stronger effect = lower value 1.03 | locus YMR263W, strain SAP30, stronger effect = lower value 1.01 | locus YMR307W, strain GAS1, stronger effect = lower value 1.04 and 0.995 | locus YNL067W, strain RPL9B, stronger effect = lower value 1.01 | locus YNL071W, strain lat1, stronger effect = lower value 1.02 | locus YNL153C, strain GIM3, stronger effect = lower value 1.01 | locus YNL175C, strain NOP13, stronger effect = lower value 0.997 | locus YNL183C, strain NPR1, stronger effect = lower value 0.959 | locus YNL197C, strain WHI3, stronger effect = lower value 1.01 | locus YNL209W, strain ssb2, stronger effect = lower value 1.02 | locus YNL224C, strain SQS1, stronger effect = lower value 1.01 | locus YNL233W, strain BNI4, stronger effect = lower value 0.988 | locus YNL248C, strain rpa49, stronger effect = lower value 1.02 | locus YNL250W, strain rad50, stronger effect = lower value 0.974 | locus YNL271C, strain bni1, stronger effect = lower value 0.976 | locus YNL298W, strain CLA4, stronger effect = lower value 0.969 | locus YNL307C, strain MCK1, stronger effect = lower value 0.973 | locus YNL322C, strain KRE1 (second series), stronger effect = lower value 1.03 | locus YNL322C, strain KRE1, stronger effect = lower value 1 | locus YNR049C, strain mso1, stronger effect = lower value 1.02 | locus YNR052C, strain pop2, stronger effect = lower value 0.995 | locus YOL012C, strain htz1 0.814 | locus YOL147C, strain pex11, stronger effect = lower value 0.993 | locus YOR001W, strain rrp6, stronger effect = lower value 1.03 | locus YOR061W, strain CKA2, stronger effect = lower value 1 | locus YOR069W, strain VPS5, stronger effect = lower value 0.994 | locus YOR070C, strain gyp1, stronger effect = lower value 1.02 | locus YOR080W, strain dia2, stronger effect = lower value 1.03 | locus YOR083W, strain WHI5 (second series), stronger effect = lower value 1.01 | locus YOR083W, strain WHI5, stronger effect = lower value 1.01 | locus YOR106W, strain vam3, stronger effect = lower value 1.04 | locus YOR136W, strain idh2, stronger effect = lower value 0.972 | locus YOR144C, strain elg1, stronger effect = lower value 0.984 | locus YOR184W, strain ser1, stronger effect = lower value 0.985 | locus YOR265W, strain rbl2, stronger effect = lower value 1.02 | locus YOR270C, strain vph1, stronger effect = lower value 1.05 | locus YOR290C, strain snf2, stronger effect = lower value 1.01 | locus YOR316C, strain cot1, stronger effect = lower value 0.983 | locus YPL051W, strain arl3, stronger effect = lower value 1.01 | locus YPL078C, strain atp4, stronger effect = lower value 1.03 | locus YPL106C, strain sse1, stronger effect = lower value 1.04 | locus YPL240C, strain hsp82, stronger effect = lower value 1.02 | locus YPL256C, strain CLN2, stronger effect = lower value 0.994 | locus YPR119W, strain clb2, stronger effect = lower value 0.988 | locus YPR141C, strain kar3, stronger effect = lower value 0.988 | locus YPR163C, strain tif3, stronger effect = lower value 0.975 | locus YPR167C, strain met16, stronger effect = lower value 0.986 | strain wtn01, stronger effect = lower value 0.939

— PubChem BioAssay AID1159580 (chemical genetic matrix, 2015)
